S1P3 antag – S1P3 receptor antagonists, primary screen, cell-based; Sphingosine 1-phosphate receptor 3 (Homo sapiens), Q99500; CHO S1P3 NFAT-BLA reporter, FRET fluorescence, antagonist mode; inhibition, % at 4.98 µM; actives 0.27% (n = 170,000); AID 485, 2006;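 active means inhibition above the plate cutoff, the mean inhibition of test wells on that plate plus 3 SD, cut at about 28% in these data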;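 further: cells challenged with S1P at its EC80 of 0.8 µM; blue over green emission ratio from cleaved BLA substrate after 4 h stimulation; 0% = S1P-stimulated wells and 100% = unstimulated DMSO-only wells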
Target sequence (Q99500 whole entry, looked up): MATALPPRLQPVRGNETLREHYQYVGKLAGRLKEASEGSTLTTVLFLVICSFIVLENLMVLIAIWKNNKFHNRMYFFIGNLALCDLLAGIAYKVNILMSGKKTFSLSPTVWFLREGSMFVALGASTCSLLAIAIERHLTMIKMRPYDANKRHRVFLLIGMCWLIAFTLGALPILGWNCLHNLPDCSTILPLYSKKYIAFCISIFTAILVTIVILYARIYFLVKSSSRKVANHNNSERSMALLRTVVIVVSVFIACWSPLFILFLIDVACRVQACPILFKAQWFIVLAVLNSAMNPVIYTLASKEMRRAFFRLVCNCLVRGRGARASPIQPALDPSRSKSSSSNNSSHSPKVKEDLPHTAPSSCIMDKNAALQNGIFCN
EP2 modulator – EP2 receptor modulators, cAMP readout, primary screen, cell-based, HTRF cAMP, PGE2 stimulation; induction, % at 25 µM; Prostaglandin E2 receptor EP2 subtype (Homo sapiens), P43116; EP2-expressing cells, cAMP HTRF FRET, PGE2 co-stimulation; AID 940, 2007; actives 0.83% (n = 260,000);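 active means compounds whose cAMP rise, as percent of the full-agonist control response, exceeds 60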;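 further: rat C6 glioma line stably carrying human EP2 under a CMV promoter; the protocol text gives 20 µM as final concentration; 100% = response of wells given 1 µM PGE2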
S1P4 agonist – S1P4 receptor agonists, primary screen, cell-based; activation, % at 4.98 µM; Sphingosine 1-phosphate receptor 4 (Homo sapiens), O95977; S1P4-expressing cell line, agonist reporter assay; actives 0.35% (n = 220,000); in the data active means activation above about 11%;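 further: 0% = DMSO vehicle and 100% = reference agonist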
PGE2 EP2 inh – human EP2 receptor antagonists, primary screen, TR-FRET cAMP, C6 glioma cells; Prostaglandin E2 receptor EP2 subtype (Homo sapiens), P43116; C6 glioma cells expressing human EP2; cells stimulated with saturating PGE2; inhibition, % at 25 µM; actives 0.52% (n = 260,000);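 active means percent inhibition above 40 after rounding to a whole number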;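 further: rat C6 glioma host cells with rolipram phosphodiesterase inhibitor present; the protocol text gives 20 µM as final concentration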
S1P4 antagonist – S1P4 receptor antagonists, primary screen, cell-based; inhibition, % at 4.98 µM; AID 1510, 2009; Sphingosine 1-phosphate receptor 4 (Homo sapiens), O95977; actives 0.26% (n = 220,000); S1P4-expressing cells, antagonist mode, reporter read-out; in the data active means inhibition above about 29%;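 further: 0% = wells stimulated with agonist and 100% = vehicle wells without agonist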
S1P4 antag conf – S1P4 receptor antagonists, human, confirmation, cell-based; shares compounds with S1P4 antagonist; S1P4-expressing cell line, antagonist mode, reporter read-out; inhibition, % at 4.98 µM; actives 71% (n = 520); in the data active means inhibition above about 30%
S1P1 antag – S1P1 receptor antagonists, human, counter-screen for S1P4 antagonist project, cell-based | shares compounds with S1P4 antagonist | cell-based S1P1 antagonist counterscreen, inhibition | inhibition, % at 4.98 µM | actives 37% (n = 520); in the data active means inhibition above about 40%;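 further: receptor stimulated with S1P near its EC80; 0% = agonist stimulated wells and 100% = vehicle only wells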
* = called active by the depositor. The list is not random: actives were taken first. Their share in the collection is about 1.9%.

Results for COc1ccc(C(=O)c2c(C(F)(F)F)oc3c2C(=O)c2ccccc2C3=O)cc1OC ?
EP2 modulator: -46; S1P4 agonist: -1; PGE2 EP2 inh: 25; S1P4 antagonist: 33*; S1P4 antag conf: 71*; S1P1 antag: 57*

Results for COc1ccc2c(c1)NC1(CCN(C(=O)c3cc(C)[nH]c3C)CC1)c1cccn1-2 ?
EP2 modulator: -64

How did Cc1ccccc1-c1cc2c(nn1)-c1ccccc1C2=O do in these assays?
EP2 modulator: -31; S1P4 agonist: -2; PGE2 EP2 inh: 17; S1P4 antagonist: 93*; S1P4 antag conf: 10; S1P1 antag: 8

Results for Cc1ccc2[nH]c(=O)c(CN(Cc3ccccc3)Cc3nnnn3C3CCCCC3)cc2c1 ?
EP2 modulator: 45; PGE2 EP2 inh: 13

How did CC(C)(C)OC(=O)N[C@@H](Cc1ccccc1)c1nnc(S(=O)(=O)Cc2cccc(F)c2)o1 do in these assays?
S1P3 antag: -9; EP2 modulator: -33; S1P4 agonist: -4; PGE2 EP2 inh: 14; S1P4 antagonist: 78*; S1P4 antag conf: 94*; S1P1 antag: 10

What do the screens show for `Cc1cc(Cl)n2c(nc3ccccc32)c1C#N`?
S1P3 antag: 15; EP2 modulator: -42; S1P4 agonist: 5; PGE2 EP2 inh: 7; S1P4 antagonist: 44*; S1P4 antag conf: 108*; S1P1 antag: 69*

How did CC(NC(=O)CN(c1cccc(C(F)(F)F)c1)S(=O)(=O)c1ccc(Cl)c([N+](=O)[O-])c1)c1ccccc1 (centres undefined) do in these assays?
S1P3 antag: -18; EP2 modulator: 0; S1P4 agonist: 0; PGE2 EP2 inh: 15; S1P4 antagonist: 44*; S1P4 antag conf: 87*; S1P1 antag: 53*

How did O=C(Nc1nc(=O)c2ccccc2s1)c1ccccc1 do in these assays?
EP2 modulator: -16; S1P4 agonist: -1; PGE2 EP2 inh: 20; S1P4 antagonist: 36*; S1P4 antag conf: -4; S1P1 antag: -6

What do the screens show for `Cc1cc(NC(=O)CSc2nc3cc4c(cc3cc2C)OCO4)no1`?
EP2 modulator: 48; PGE2 EP2 inh: 14

What do the screens show for `O=C(O)c1ccccc1-c1ccccc1C(=O)Nc1ccc2c(c1)Cc1ccccc1-2`?
EP2 modulator: 31; PGE2 EP2 inh: 39

How did CN1CCN(c2ccc(NC(=O)COc3ccccc3[N+](=O)[O-])cc2)CC1 do in these assays?
S1P3 antag: 6; EP2 modulator: -27; S1P4 agonist: -3; PGE2 EP2 inh: 3; S1P4 antagonist: -6

How did O=[N+]([O-])c1ccccc1N/N=C\c1ccccc1Cl do in these assays?
EP2 modulator: -6; S1P4 agonist: -1; PGE2 EP2 inh: 14; S1P4 antagonist: -36

What do the screens show for `CN(C(=O)C(Cl)Cl)c1ccc(OC(=O)c2ccco2)cc1`?
S1P3 antag: -25; EP2 modulator: -16; S1P4 agonist: -1; PGE2 EP2 inh: 12; S1P4 antagonist: 33*; S1P4 antag conf: 34*; S1P1 antag: 18

Results for CCC(=O)Oc1ccc2c(c1)O/C(=C\c1ccco1)C2=O ?
S1P3 antag: -7; EP2 modulator: -9; S1P4 agonist: 0; PGE2 EP2 inh: 4; S1P4 antagonist: 29*; S1P4 antag conf: 37*; S1P1 antag: 31

How did Nc1nc(CCl)nc(Nc2cccc3ccccc23)n1 do in these assays?
S1P3 antag: -5; EP2 modulator: -20; S1P4 agonist: 0; PGE2 EP2 inh: 12; S1P4 antagonist: 33*; S1P4 antag conf: 55*; S1P1 antag: 1

How did O=C(OCn1ncc(Br)c(Br)c1=O)c1c(F)cccc1F do in these assays?
EP2 modulator: 11; S1P4 agonist: -2; PGE2 EP2 inh: 26; S1P4 antagonist: 59*; S1P4 antag conf: 116*; S1P1 antag: 12

Results for COc1ccc(C=C(c2nc3ccccc3s2)c2nc3ccccc3s2)cc1O ?
S1P3 antag: -12; EP2 modulator: 29; S1P4 agonist: 2; PGE2 EP2 inh: 20; S1P4 antagonist: 29*; S1P4 antag conf: 58*; S1P1 antag: 16

Results for COc1ccc(N2CC(C(=O)Nc3cccc(Cl)c3Cl)CC2=O)cc1 (centres undefined) ?
EP2 modulator: -22; PGE2 EP2 inh: 8

What do the screens show for `O=C(CSc1nc2ccccc2c(=O)n1CCCO)NCc1ccccc1`?
S1P3 antag: -6; EP2 modulator: 3; S1P4 agonist: 0; PGE2 EP2 inh: 7; S1P4 antagonist: -3

How did COc1ccc(/C=C/C(=O)c2c(O)c(OC)c3occc3c2OC)cc1 do in these assays?
S1P3 antag: -5; EP2 modulator: -23; S1P4 agonist: 2; PGE2 EP2 inh: 8; S1P4 antagonist: 34*; S1P4 antag conf: 52*; S1P1 antag: 18

How did CCCN1C(=O)/C(=C/c2ccc(OCC(=O)OCC)cc2)NC1=S do in these assays?
S1P3 antag: -19; EP2 modulator: 0; S1P4 agonist: -1; PGE2 EP2 inh: 23; S1P4 antagonist: 30*; S1P4 antag conf: 12; S1P1 antag: 11

What do the screens show for `Cc1[nH]n2c(=O)c3c(nc2c1C#N)CCC3`?
EP2 modulator: -14; PGE2 EP2 inh: 5

How did COc1ccc(/C=N/Nc2nn3cnnc3c3ccccc23)cc1 do in these assays?
S1P3 antag: 2; EP2 modulator: -15; S1P4 agonist: 2; PGE2 EP2 inh: 7; S1P4 antagonist: 30*; S1P4 antag conf: -9; S1P1 antag: -7

What do the screens show for `CC(C)Sc1cc(N2CCCC2)nc(-c2ccccc2)n1`?
EP2 modulator: 41; S1P4 agonist: -1; PGE2 EP2 inh: 11; S1P4 antagonist: -28

What do the screens show for `CC(=O)Nc1cccc(C(=O)/C=C/c2ccc(C)cc2)c1`?
S1P3 antag: -8; EP2 modulator: 14; S1P4 agonist: 1; PGE2 EP2 inh: 10; S1P4 antagonist: 45*; S1P4 antag conf: 55*; S1P1 antag: 21

Results for COc1cc(SC)ccc1C(=O)Nc1c(C)cccc1C ?
S1P3 antag: 0; EP2 modulator: 10; S1P4 agonist: 0; PGE2 EP2 inh: 3; S1P4 antagonist: 81*; S1P4 antag conf: 85*; S1P1 antag: 12
